Test results from PubChem BioAssay AID1117361 (Southern Research Institute, 2015).
Screen size: about 3,600 compounds; about 900 (25%) were called active. The list is a sample of the results. Entries that show only a call come without a potency. Potency and affinity values are given separately. Values without a mark were called inactive. No rule for the calls is given here.

These compounds were tested against Protein Tat (Human immunodeficiency virus type 1 group M subtype B (isolate HXB2)) (UniProt P04608) (assay: HIV-1 Tat–TAR interaction blockers – biochemical, fluorescence polarization, FAM-labeled TAR RNA, counter-screen for Vif-APOBEC3G degradation inhibitor project, dose response (AID 1117361)). Conditions: Tat-TAR RNA binding; series mostly up to 100 µM; inhibition: at the top concentration.
For `Cc1ccccc1OCCC(=O)Nc1ccccc1C(=O)NC1CC1`, the outcome was “inactive”. In the case of `OC(c1ccc(Cl)cc1)C(O)c1nc2ccccc2[nH]1` (configuration not stated), the “inhibition” value is reported as 1.67%. `CCCCOc1ccc(C(=O)NCC(=O)NCC(=O)OCC)cc1` was tested, and the “inhibition” value was 26.4%. `CCCCn1nc(C(=O)O)ccc1=O` was tested, and the outcome was “inactive”. `COc1ccc(CNC(=O)c2sc3nc4c(c(C(F)(F)F)c3c2N)CCC4)cc1OC` was tested, and the outcome was “inactive”. With `CC(=O)Nc1ccc(NC(=O)C(C)OC(=O)CC23CC4CC(CC(Br)(C4)C2)C3)cc1` (configuration not stated) the outcome was “inactive”. In the case of `CC1CCCN(CC(O)CN2CCN(CC(O)CN3CCCC(C)C3)C(C)C2)C1` (configuration not stated), the outcome is reported as “inactive”. With `COC(=O)C1C(O)=C(C=Nc2ccc(N)cc2)C(=O)CC1(C)C` (configuration not stated) the outcome was “inactive”. For `CCCc1n[nH]c2c1C(=O)C(C(=O)OC)C(C)(C)C2` (configuration not stated), the “inhibition” value was 3.38%. `CCCC(=O)C1=C(N(C)c2ccccc2)CC(C)(C)CC1=O` was tested, and the outcome was “inactive”. With `O=C(Nc1nnc(SCc2c(Cl)cccc2Cl)s1)c1cccc([N+](=O)[O-])c1` the outcome was “inactive”. With `CCOC(=O)N1CCC(Nc2c(-c3ccc(C)cc3)c(=O)c2=O)CC1` the “inhibition” value was 5.46%. For `O=C(Cn1cnc2c(cnn2-c2ccc(F)cc2)c1=O)N1CCN(c2ccccc2)CC1`, the outcome was “inactive”. For `COc1cc(C)c(C2NC(=O)c3ccccc3N2)cc1C` (configuration not stated), the “inhibition” value was 6.35%. For `COc1cc(C2Nc3cccc4cccc(c34)N2)cc(OC)c1OC(C)=O`, the outcome was “inactive”. `CCOC(=O)c1sc(C)c2c(=O)n(CCc3ccccc3)nnc12` was tested, and the “inhibition” value was 6.76%. For `O=C(/C=C/Nc1ccccc1Br)c1ccccn1`, the “inhibition” value was 14.2%. For `O=C(CSc1ncn[nH]1)Nc1nc(-c2ccccc2)ns1`, the outcome was “inactive”. For `CCOc1cc(NC(=S)NCC(C)C)c(OCC)cc1NC(=O)c1cccs1`, the “inhibition” value was 2.73%. In the case of `Cc1ccc(C)c(S(=O)(=O)Nc2ccccc2C(=O)Nc2ccccc2N2CCOCC2)c1`, the “inhibition” value is reported as 0.68%. For `COc1cccc(OC)c1C(=O)Nc1cc(Cl)ccc1N1CCOCC1`, the “inhibition” value was 6.76%. `O=C(CSc1ncn[nH]1)Nc1c(Br)cc([N+](=O)[O-])cc1Br` was tested, and the “inhibition” value was 2.05%. For `COc1ccccc1NS(=O)(=O)c1cc(C(=O)NCCN2CCOCC2)ccc1Cl`, the outcome was “inactive”. In the case of `CN1CCN(S(=O)(=O)Cc2ccc(Cl)cc2)CC1`, the outcome is reported as “inactive”. For `O=C(NCc1ccccc1)/C(=C/c1ccc(OC(F)F)cc1)c1ccccc1`, the outcome was “inactive”. With `O=C(CCS(=O)(=O)c1ccc(Br)cc1)N1CCN(c2ccc(F)cc2)CC1` the “inhibition” value was 4.12%. In the case of `Cc1ccc(C(C)C)c(OCCCN2CC(C)OC(C)C2)c1` (configuration not stated), the “inhibition” value is reported as 0.68%. In the case of `COC(=O)c1ccccc1NC(=O)CSCC(=O)Nc1ccccc1`, the “inhibition” value is reported as 9.46%. With `COC(=O)c1ccccc1NC(=O)C(C)Oc1ccccc1` (configuration not stated) the outcome was “inactive”. With `Cc1nnc(-c2cnn(C)c2N)n1Cc1ccc(Cl)cc1` the “inhibition” value was 2.7%. For `COc1cc(/C=C2\CC/C(=C\c3cc(OC)c(O)c(OC)c3)C2=O)cc(OC)c1O`, the outcome was “inactive”. With `COc1cc(C(=O)OCCN2CCCCC2)ccc1O` the outcome was “inactive”. `CC12C(=O)N(c3ccccc3C(=O)O)C(=O)C1C1C=CC2C1` (configuration not stated) was tested, and the outcome was “inactive”. In the case of `Cc1nc2ccccc2c2oc(C(=O)N3CCN(C(=O)c4ccco4)CC3)cc12`, the outcome is reported as “inactive”. For `Cc1cc(C(=O)N2CCN(CCc3ccccc3)CC2)no1`, the outcome was “inactive”. For `CC(=O)c1c(C)[nH]c(C(=O)Nc2ccc(C)c(C)c2)c1C`, the “inhibition” value was 6.14%. In the case of `CN(C)c1ccc(/C=C/C#N)cc1`, the outcome is reported as “inactive”. With `CCC(C(=O)Nc1cc(C(=O)O)ccc1C)c1ccccc1` (configuration not stated) the outcome was “inactive”. With `Cc1ccc(S(=O)(=O)N2CCCCC2)cc1C(=O)Nc1ccc2cn[nH]c2c1` the “inhibition” value was 1.35%. `CCC(C)NC(=O)Cc1cn(C)c2ccccc12` (configuration not stated) was tested, and the outcome was “inactive”. For `CCc1nnc(NC(=O)CC(CN(C)S(=O)(=O)c2ccccc2)c2ccccc2)s1` (configuration not stated), the “inhibition” value was 3.38%. In the case of `C#CCSc1nnc(-c2sc3ccccc3c2Cl)o1`, the outcome is reported as “inactive”. With `O=C(CCCCCN1C(=O)c2ccccc2C1=O)Nc1nccs1` the “inhibition” value was 1.67%. In the case of `CCCCOC(=O)CCCN1C(=O)/C(=C2\SC(=S)N(CCCC(=O)OCCCC)C2=O)SC1=S`, the outcome is reported as “inactive”. In the case of `O=C(CCn1c(=S)oc2ccccc21)Nc1ccc2c(c1)OCCO2`, the outcome is reported as “inactive”. `Cc1ccc(NC(=O)CCC(=O)NNC(=O)COc2cccc3ccccc23)c(C)c1` was tested, and the “inhibition” value was 6.08%. For `O=C(O)CCCN1C(=O)/C(=C\C(Cl)=C\c2ccccc2)SC1=S`, the outcome was “inactive”. `CCc1ccccc1NNC(=O)CCc1ccccc1` was tested, and the outcome was “inactive”. `CN(CC(=O)Nc1ccccc1Cl)C(=O)Cn1cc(C(F)(F)F)cc(Cl)c1=O` was tested, and the “inhibition” value was 0.33%. For `Cc1ccc(C)c(NC(=O)CSc2ncnc3nc[nH]c23)c1`, the “inhibition” value was 4.09%. With `CC(C)(C)c1ccc(-c2nnc(SCCC#N)n2C2CCCC2)cc1` the outcome was “inactive”. With `Cc1nc(C)c2c(c1C(F)(F)F)-c1ccccc1C2(F)F` the outcome was “inactive”. With `O=c1[nH][nH]c(=O)c2nc(Nc3ccccc3)ncc12` the outcome was “inactive”. With `CCc1nc(NCC2CCCN2CC)c2nnn(Cc3ccccc3F)c2n1` (configuration not stated) the “inhibition” value was 16.2%. With `CCN1CCN(C(=O)C2COc3ccccc3O2)CC1` (configuration not stated) the outcome was “inactive”. `Cc1ccc(N=Nc2ccc(N)cc2C)c(S(N)(=O)=O)c1` was tested, and the “inhibition” value was 24.7%. For `Cc1c(C(=O)O)oc2ccc(S(=O)(=O)N3CCC(C)CC3)cc12`, the “inhibition” value was 2.7%. For `CC(C)c1nc2ccccc2n1CCC(=O)O`, the “inhibition” value was 2.03%. `CCOC(=O)CNc1nc2ccccc2n2c(C)nnc12` was tested, and the “inhibition” value was 5.77%. `O=C1CN(C(=O)COC(=O)CCSc2ccccc2Cl)c2ccccc2N1` was tested, and the outcome was “inactive”. In the case of `Cc1ccc(-c2nnc(SCC(=O)N3CC(C)CC(C)C3)o2)cc1C` (configuration not stated), the “inhibition” value is reported as 4.77%. With `Cc1ccc(-n2nnc3c(=O)n(CC(=O)c4ccccc4)cnc32)cc1` the “inhibition” value was 1.35%. For `Cn1c(=O)c2c(nc(NCCc3ccccc3)n2Cc2ccccc2)n(C)c1=O`, the “inhibition” value was 2.73%. For `CC(=O)c1ccc(N2CCN(C(=O)C3CCC3)CC2)cc1`, the “inhibition” value was 5.41%. With `CC1(C)CC(=O)C2=C(C1)NCN(Cc1ccc3c(c1)OCO3)C2` the “inhibition” value was 2.73%. With `COC(=O)c1cccc(NC(=O)c2ccc3c(c2)C(=O)N(CC2CCCO2)C3=O)c1` (configuration not stated) the “inhibition” value was 4.73%. `O=c1[nH]c2ccc(NS(=O)(=O)c3ccc(F)c(Cl)c3)cc2[nH]1` was tested, and the outcome was “inactive”. `O=C(O)c1cccc2c1Oc1ccccc1S2(=O)=O` was tested, and the “inhibition” value was 1.67%. With `CCN1CNC(=S)N(CCc2ccccc2)C1` the outcome was “inactive”. For `CCOc1ccc2nc(Cl)c(C3CC(c4ccccc4)=NN3C(=O)c3cccs3)cc2c1` (configuration not stated), the outcome was “inactive”. With `O=C(NCCC1CCCCN1S(=O)(=O)c1ccc(F)cc1)C(=O)NCc1ccccn1` (configuration not stated) the “inhibition” value was 1%. `CC(C(=O)N1CCCCC1)n1ncn2cccc2c1=O` (configuration not stated) was tested, and the “inhibition” value was 14.3%.
